Screening data (PubChem BioAssay)
RGS4-Gao reg – modulates binding of RGS4 to human Galphao; P09471; hit rate 0.33% among 220,000; binding response (% of control), % at 10 µM; Multiplexed bead flow cytometry; actives lie on both sides; AID 1415; in the data active = binding response below about 49% or above about 150%; inactive = in between;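 note: fluorescent Galphao activated with aluminum fluoride binding bead-coupled RGS4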
Target sequence (P09471 whole entry, looked up): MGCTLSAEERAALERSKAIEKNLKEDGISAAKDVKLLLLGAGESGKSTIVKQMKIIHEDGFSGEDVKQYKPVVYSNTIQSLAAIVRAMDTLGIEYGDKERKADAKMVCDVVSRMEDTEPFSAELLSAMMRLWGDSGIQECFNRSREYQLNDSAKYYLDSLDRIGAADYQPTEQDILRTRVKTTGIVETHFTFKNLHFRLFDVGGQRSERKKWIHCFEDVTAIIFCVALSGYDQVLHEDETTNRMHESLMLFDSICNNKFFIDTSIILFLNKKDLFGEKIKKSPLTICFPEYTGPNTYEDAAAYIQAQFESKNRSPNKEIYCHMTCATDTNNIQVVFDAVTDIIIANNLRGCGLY
GSH bead fluor – compound fluoresces at 488/530 nm on GSH beads; GSH beads flow cytometry, compound fluorescence 488/530 nm; hits give high values; fluorescence (KMESF) at 10 µM; hit rate 0.25% among 190,000; AID 1776; in the data active = fluorescence above about 89;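 note: glutathione beads carrying GST-tagged Bcl family fusion proteins plus one bare bead set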
RGS8-Gao reg – human RGS8-Galphao interaction regulation; hit rate 0.34% among 220,000; response (percent of control binding), % at 10 µM; P09471; multiplexed bead flow cytometry, RGS8-Galphao binding; actives lie on both sides; in the data active = response below about 60% or above about 140%; inactive = in between;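 note: Galphao activated as the GDP aluminium fluoride complex binding bead-coupled RGS8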
RGS7-Gao reg – human RGS7-Galphao interaction regulation | AID 1439 | P09471 | binding response (% of control), % at 10 µM | hit rate 0.35% among 220,000 | Multiplexed bead flow cytometry, RGS7-Galphao binding; actives lie on both sides; in the data active = binding response below about 49% or above about 150%; inconclusive = no clear call, values can overlap the other calls; inactive = in between;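 note: fluorescent Galphao held in activated GDP-AlF4 state binding bead-coupled RGS7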
Avidin fluor – avidin bead compound fluorescence profile. Avidin beads, compound fluorescence 488/530 nm, flow cytometry; hits give high values. fluorescence (KMESF) at 10 µM. hit rate 0.38% among 220,000. AID 1775; in the data active = fluorescence above about 47
RGS16-Gao HTS – RGS16-Galphao interaction regulator (human); AID 1441; hit rate 0.38% among 220,000; bead-based flow cytometry RGS16-Galphao binding, fluorescence; actives lie on both sides; O15492+P09471; binding response (% of control), % at 10 µM; call rule not given here;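 note: Galphao activated by GDP with aluminum fluoride before binding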
Target sequence (O15492 whole entry, looked up): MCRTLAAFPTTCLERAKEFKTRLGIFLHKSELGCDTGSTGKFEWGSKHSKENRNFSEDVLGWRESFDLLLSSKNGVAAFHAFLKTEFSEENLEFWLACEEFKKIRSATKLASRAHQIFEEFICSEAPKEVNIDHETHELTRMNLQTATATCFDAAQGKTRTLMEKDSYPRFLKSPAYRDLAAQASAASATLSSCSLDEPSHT
Target sequence (P09471 whole entry, looked up): as the sequence (P09471 whole entry, looked up) above
A number is an active result; i = inactive; ? = inconclusive; nt = no result shown. Most compounds without a hit are left out; they make up all but 1.2% or so of the library.

SMILES	RGS4-Gao reg	GSH bead fluor	RGS8-Gao reg	RGS7-Gao reg	Avidin fluor	RGS16-Gao HTS
COCC(C)N1CC(O)=C(c2nc(-c3ccc(Cl)cc3)cs2)C1=N (stereo not drawn)	i	i	i	?	i	i
CC1(c2ccc([N+](=O)[O-])c(CS(=O)(=O)c3ccccc3)c2)OCCO1	i	i	i	i	i	i
O=C(NCCc1ccncc1)Nc1cccc(Cl)c1	i	i	i	i	i	i
CCn1c(Cc2ccccc2)nnc1SCC(=O)Nc1ccc2c(c1)OCO2	i	i	i	i	i	i
CN(C)C(=O)c1nc(C#N)c(N(C)C)o1	i	257	i	i	i	i
CCn1c(SCC(=O)Nc2ccc(-c3nc4ccc(C)cc4s3)cc2)nnc1-c1ccccc1	i	i	i	i	256	i
O=S(=O)(Cc1ccc(Cl)cc1)Nc1ccc2c(c1)OCO2	i	i	i	i	48	i
COc1ccc(NC(=O)c2coc3ccccc23)cc1OC	i	259	i	i	i	i
O=C(/C=C/c1cccnc1)c1ccc(NC(=O)c2cccc(Br)c2)cc1	i	i	i	i	i	i
COc1ccc(N2CCN(C(=O)CN(C)S(=O)(=O)c3cc(C)ccc3OC)CC2)cc1	i	i	i	i	i	i
Cc1c(C(=O)/C=C/N(C)C)nnn1-c1ccc(Cl)cc1C#N	i	nt	i	?	i	i
CCCCN(CC)Cc1ccc(CNC(=O)Nc2ccc(OCC)cc2)o1	i	i	i	i	87	i
O=c1[nH]nc(N2CCOCC2)c(=O)[nH]1	i	nt	i	?	i	i
CCOC(=O)Nc1cc(C)ccc1OC	i	i	i	i	51	i
CN1CCCC(OC(=O)c2cc(Cl)ccc2Cl)C1 (stereo not drawn)	i	258	i	i	i	i
Cn1ncc(Cl)c1C(=O)Nc1sc2c(c1C(N)=O)CCC2	i	99	i	i	i	i
O=C(O)c1cccc(Nc2nc(Nc3ccccc3)nc(N3CCCC3)n2)c1	i	i	i	i	i	i
Cc1cccc(S(=O)(=O)NCCC(=O)OC(C)C(=O)NC(=O)NC2CCCCC2)c1 (stereo not drawn)	i	258	i	i	i	i
CCOC(=O)N1CCC(NC(=O)c2cnc3n(c2=O)CCS3)CC1	-14.5	i	2.7	-21.1	i	-12.8
N#CCC(=O)Nc1ccccc1C(=O)O	i	264	i	i	i	i
O=C(COc1ccc2ccccc2c1)N1CCN(C(=O)c2cccnc2)CC1	i	i	i	i	85	i
O=C(CSc1nnnn1C1CCCC1)Nc1ccc(F)cc1	i	i	i	i	89	i
Cn1cnnc1-c1cccc(NC(=O)c2cc(F)c(F)cc2Cl)c1	i	i	i	i	i	i
Cc1ccc2ccc(S(=O)(=O)n3nc(C)cc3C)cc2c1	i	i	i	i	54	i
Cc1ccc(NC(=O)CS(=O)CC(=O)NC(C)CCc2ccco2)cc1Cl (stereo not drawn)	i	i	i	i	72	i
SMILES	RGS4-Gao reg	GSH bead fluor	RGS8-Gao reg	RGS7-Gao reg	Avidin fluor	RGS16-Gao HTS
O=C(CN1C(=O)c2ccccc2S1(=O)=O)NCCC1=CCCCC1	i	117	i	i	i	i
Cc1c(NS(=O)(=O)N2CCCC2)c(=O)n(-c2ccccc2)n1C	i	i	i	i	i	i
O=C(COc1ccccc1)N1CCN(c2ccc([N+](=O)[O-])c(N3CCCCC3)c2)CC1	i	i	i	i	54	i
O=S(=O)(NC1CCCCCCC1)c1cccs1	i	275	i	i	i	i
CCC(CO)NCc1ccc(OC2CCCC2)cc1 (stereo not drawn)	i	140	i	i	i	i
CCOc1cccc2cc(C(N)=O)c(=N)oc12	i	nt	i	?	i	i
CCOc1ccc(NC(=O)COC(=O)CCS(=O)(=O)c2ccc(C)cc2)cc1	i	i	i	i	i	i
COc1ccccc1NC(=O)c1cc2c(s1)-c1ccccc1S(=O)(=O)C2	i	nt	i	?	i	i
CC(=O)Nc1ccc(C(=O)Nc2nc(-c3cccnc3)cs2)cc1	i	i	i	?	63	i
CCOCCCNC(C(=O)Nc1ccc(OC)c(Cl)c1)c1ccccc1 (stereo not drawn)	i	i	i	?	i	i
CC1CCN(S(=O)(=O)c2ccc3c(c2)oc(=O)n3CC(=O)N2c3ccccc3CC2C)CC1 (stereo not drawn)	i	i	i	i	56	i
O=c1c2ccccc2c(C=Nc2cccc(O)c2)c(O)n1-c1ccc2c(c1)OCO2	i	i	i	i	57	i
CCC(Sc1ccc(C(=O)O)cc1)C(=O)O (stereo not drawn)	i	i	i	i	50	i
CN(C)c1nc(N2CCOCC2)nc(N(c2ccccc2)c2ccccc2)n1	i	266	i	i	i	i
CN(C)C(CNc1ccc([N+](=O)[O-])cc1C#N)c1ccccc1 (stereo not drawn)	i	i	i	i	i	i
OCC1OC(n2cnc3ccccc32)CC1O (stereo not drawn)	i	nt	i	?	i	i
CSc1ccccc1NS(=O)(=O)c1ccccc1	i	i	i	i	48	i
O=C(CNC(=O)c1ccco1)N/N=C/c1cccs1	i	nt	i	?	i	i
Cc1ccc(CS(=O)(=O)c2ccc(C(=O)N3CCN(c4ccccn4)CC3)cc2[N+](=O)[O-])cc1	i	i	i	i	60	i
CCOc1ccc(-c2nnc(-c3ccco3)o2)cc1OCC	i	i	i	i	i	i
Cc1onc(-c2c(F)cccc2Cl)c1C(=O)OCC(=O)Nc1c(C)n(C)n(-c2ccccc2)c1=O	i	279	i	i	i	i
Cc1cc(C)n(-c2ncnc3sc4c(c23)CCCC4)n1	i	i	i	i	i	i
CN(C)c1ccc(/C=N/N2CCN(c3ccccn3)CC2)cc1	i	nt	i	?	i	i
COc1ccc(-c2nnn(CCc3nn[nH]n3)n2)cc1OC	i	i	i	i	i	i
N#Cc1c(-c2ccccc2)ccn(Cc2ccc(Cl)cc2)c1=O	i	i	i	i	49	i
SMILES	RGS4-Gao reg	GSH bead fluor	RGS8-Gao reg	RGS7-Gao reg	Avidin fluor	RGS16-Gao HTS
CCOC(=O)c1[nH]c(C)c(C(=O)Nc2ccccc2F)c1C	i	i	i	i	108	i
Cc1ccc(NC(=O)CN2C(=O)N/C(=C/c3cccn3-c3ccc(C(=O)O)cc3)C2=O)cc1	26	i	28	-13	i	i
COc1ccc(NC(=O)CCN2CCN(S(=O)(=O)c3cc(Cl)ccc3Cl)CC2)cc1	i	i	i	i	60	i
COc1cc(N2CCCC2)c(OC)cc1/C=c1/sc2nc3ccccc3n2c1=O	i	i	i	i	63	i
O=C(NC(c1ccccc1)c1ccccc1)c1ccc(S(=O)(=O)C(F)F)cc1	i	i	i	i	58	i
CCN=C1S/C(=C\c2ccc(OC)c(OCC)c2)C(=O)N1CC	i	106	i	i	i	i
COC(=O)c1c(NC(=O)CSc2nnc(-c3ccco3)n2Cc2ccccc2)sc(C)c1C	i	268	i	i	i	i
O=C(O)CC(=O)Nc1ccccc1C(=O)O	i	i	i	i	i	i
